The text below walks through data of the supplement of paper PMC9262897, “Low-cost anti-mycobacterial drug discovery using engineered E. coli” (Nature Communications, 2022).

Holding throughout (assay): growth (OD600 after 10 h); higher = more growth (less inhibition)
Assay [1] relates to E. coli TESEC Alr+ wild-type control. The conditions noted are these: compound 0.1 mM; raw OD600 reference: median of DMSO wells 0.241, cell-free background 0.041. How it is done:
(§1)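 TESEC Mtb Alr E. coli, or the Alr+ wild-type control, in 384-well plates with Prestwick library compounds at 0.1 mM and 1% DMSO, across arabinose induction levels of 1E3 to 1E7 nM. Growth is read as OD600 after 10 h at 37 °C in triplicate biological replicates.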

Assay [2] deals with E. coli TESEC Mtb Alr. To be noted: compound 0.1 mM. Here is the method: as §1
A further assay has as its system E. coli TESEC Mtb Asd. To be noted: compound 0.1 mM. How it is done: (§2)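 TESEC E. coli strains in which the native enzyme is deleted and replaced by arabinose-inducible Mtb Asd, DapB, CysH or TrpD, each grown in its selective medium. Strains were screened against the Prestwick library at 0.1 mM and 1% DMSO in 384-well format at low and high arabinose induction. Growth is read as OD600 after 10 h in triplicate.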

In the next assay the test system is E. coli TESEC Mtb DapB. To be noted: compound 0.1 mM. How it is done:
as §2

Assay [3] relates to E. coli TESEC Alr+ wild-type control. The conditions noted are these: compound 0.1 mM; raw OD600 reference: median of DMSO wells 0.49, cell-free background 0.052. Here is the method: (§3)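 TESEC Mtb Alr E. coli (ΔaraC ΔtolC ΔentC Δalr ΔdadX, arabinose-inducible Mtb Alr) or the Alr+ wild-type control strain, grown in defined M9-fructose medium without D-alanine in 96-well plates with Prestwick library compounds at 0.1 mM and 1% DMSO. Low Alr induction is 0.1 µM arabinose and high induction is 10 mM arabinose.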

The test system of assay [4] is E. coli TESEC Mtb Alr. The conditions noted are these: compound 0.1 mM. How it is done: as §3
The source holds these as a separate data set.

Setting [5] is: arabinose 1000 nM, raw OD600 reference: median of DMSO wells 0.294, cell-free background 0.041.
The mark [6] stands for this setting: arabinose 10000 nM, raw OD600 reference: median of DMSO wells 0.264, cell-free background 0.041.
The mark [7] stands for this setting: arabinose 100000 nM, raw OD600 reference: median of DMSO wells 0.201, cell-free background 0.041.
The mark [8] stands for this setting: arabinose 1000000 nM, raw OD600 reference: median of DMSO wells 0.193, cell-free background 0.041.
The mark [9] stands for this setting: arabinose 10000000 nM, raw OD600 reference: median of DMSO wells 0.146, cell-free background 0.041.
The mark [10] stands for this setting: arabinose induction (level): High, raw OD600 reference: median of DMSO wells 0.331, cell-free background 0.041.
Where [11] appears, read: arabinose induction (level): Low, raw OD600 reference: median of DMSO wells 0.417, cell-free background 0.041.
Setting [12] is: arabinose induction (level): High, raw OD600 reference: median of DMSO wells […], cell-free background 0.041.
Setting [13] is: arabinose induction (level): Low, raw OD600 reference: median of DMSO wells 0.227, cell-free background 0.041.
Where [14] appears, read: arabinose 100 nM, raw OD600 reference: median of DMSO wells 0.413, cell-free background 0.052.
Where [15] appears, read: arabinose 10000000 nM, raw OD600 reference: median of DMSO wells […], cell-free background 0.052.

Structures can show the parent of a compound that is named as a salt. ± gives the standard deviation of the averaged measurements.

Consider `CC1(O)CCOC(=O)C1` (configuration not stated) [Mevalonic-D, L acid lactone], for which the growth turned out to be 0.244 ± 0.0056 in assay [1]; 0.304 ± 0.017 in the assay on E. coli TESEC Mtb Alr [2] (setting [5]); 0.271 ± 0.0041 in the assay on E. coli TESEC Mtb Alr [2] (setting [6]); 0.186 ± 0.019 in the assay on E. coli TESEC Mtb Alr [2] (setting [7]); 0.203 ± 0.0065 in the assay on E. coli TESEC Mtb Alr [2] (setting [8]); 0.141 ± 0.0074 in the assay with E. coli TESEC Mtb Alr [2] (setting [9]). For the same compound, the growth stood at 0.269 ± 0.027 in the assay with E. coli TESEC Mtb Asd (setting [10]); 0.402 ± 0.022 in the assay on E. coli TESEC Mtb Asd (setting [11]); 0.183 ± 0.011 with E. coli TESEC Mtb DapB (setting [12]); 0.206 ± 0.024 in the assay on E. coli TESEC Mtb DapB (setting [13]); 0.506 ± 0.11 in assay [3]; 0.394 ± 0.03 in the assay with E. coli TESEC Mtb Alr [4] (setting [14]). Moreover, the growth in the assay with E. coli TESEC Mtb Alr [4] (setting [15]) was found to be 0.349 ± 0.015.

Regarding `Cc1nc2ccccn2c(=O)c1CCN1CCC(C(=O)c2ccc(F)cc2)CC1` [Pirenperone], the growth in assay [1] stood at 0.208 ± 0.0042; in the assay with E. coli TESEC Mtb Alr [2] (setting [5]), 0.272 ± 0.0064; in the assay on E. coli TESEC Mtb Alr [2] (setting [6]), 0.268 ± 0.013; with E. coli TESEC Mtb Alr [2] (setting [7]), 0.208 ± 0.043; in the assay on E. coli TESEC Mtb Alr [2] (setting [8]), 0.178 ± 0.0069; in the assay on E. coli TESEC Mtb Alr [2] (setting [9]) it was 0.147 ± 0.007. Also, the growth in the assay on E. coli TESEC Mtb Asd (setting [10]) is 0.352 ± 0.045; in the assay with E. coli TESEC Mtb Asd (setting [11]), 0.395 ± 0.089; in the assay with E. coli TESEC Mtb DapB (setting [12]), 0.223 ± 0.0088; with E. coli TESEC Mtb DapB (setting [13]), 0.23 ± 0.037; in assay [3], 0.469 ± 0.013; in the assay on E. coli TESEC Mtb Alr [4] (setting [14]), 0.408 ± 0.011. In addition, the growth in the assay with E. coli TESEC Mtb Alr [4] (setting [15]) was determined as 0.312 ± 0.023.

`CC(CN(C)C)CN1c2ccccc2Sc2ccccc21` (configuration not stated) [Trimeprazine tartrate]: the growth in assay [1] is 0.184 ± 0.019; with E. coli TESEC Mtb Alr [2] (setting [5]) it was 0.221 ± 0.019; in the assay with E. coli TESEC Mtb Alr [2] (setting [6]), 0.255 ± 0.0092; with E. coli TESEC Mtb Alr [2] (setting [7]) it was 0.189 ± 0.012; with E. coli TESEC Mtb Alr [2] (setting [8]), 0.129 ± 0.0014; in the assay on E. coli TESEC Mtb Alr [2] (setting [9]), 0.168 ± 0.0079. The growth in the assay with E. coli TESEC Mtb Asd (setting [10]) amounted to 0.175 ± 0.028; in the assay on E. coli TESEC Mtb Asd (setting [11]), 0.323 ± 0.07; with E. coli TESEC Mtb DapB (setting [12]), 0.192 ± 0.0094; in the assay on E. coli TESEC Mtb DapB (setting [13]) it was 0.231 ± 0.019; in assay [3] it was 0.526 ± 0.013; in the assay on E. coli TESEC Mtb Alr [4] (setting [14]), 0.392 ± 0.0092. For the same compound, the growth in the assay on E. coli TESEC Mtb Alr [4] (setting [15]) was 0.298 ± 0.018.

As for `CCN(CC)CC#CCOC(=O)C(O)(c1ccccc1)C1CCCCC1` (configuration not stated) [Oxybutynin chloride], the growth in assay [1] is 0.148 ± 0.0035; in the assay on E. coli TESEC Mtb Alr [2] (setting [5]) it was 0.13 ± 0.067; in the assay on E. coli TESEC Mtb Alr [2] (setting [6]) it was 0.167 ± 0.004; with E. coli TESEC Mtb Alr [2] (setting [7]), 0.131 ± 0.072; with E. coli TESEC Mtb Alr [2] (setting [8]), 0.0668 ± 0.00052; in the assay on E. coli TESEC Mtb Alr [2] (setting [9]), 0.117 ± 0.0015. Also, the growth with E. coli TESEC Mtb Asd (setting [10]) was 0.137 ± 0.017; in the assay on E. coli TESEC Mtb Asd (setting [11]), 0.191 ± 0.033; in the assay with E. coli TESEC Mtb DapB (setting [12]), 0.159 ± 0.0078; in the assay with E. coli TESEC Mtb DapB (setting [13]), 0.172 ± 0.034; in assay [3], 0.41 ± 0.043; in the assay on E. coli TESEC Mtb Alr [4] (setting [14]), 0.398 ± 0.031. Further, the growth in the assay on E. coli TESEC Mtb Alr [4] (setting [15]) amounted to 0.145 ± 0.025.
